# Results as given in PubChem BioAssay.
# Activity calls are given as the source filed them.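 How the source made its calls, unless noted: active means visually confirmed hit in the image check and inhibition above 20%; inconclusive means visually confirmed hit but inhibition not above 20%; inactive means no visual hit in the image check.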
# Key:
# [1] = inhibitors of TNFa-induced NFkB p65 translocation, primary screen, imaging, HUVEC, MLSMR starter and 10KST1 sets (AID 438;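 active means inhibition above 20% together with a positive visual image hit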;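 further: compound added about 3h40 before a 20 min TNFalpha stimulation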;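 on inhibition: signal is the nuclear over cytoplasmic p65 intensity ratio per well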); conditions: HUVEC TNFa-induced p65 nuclear translocation; cell count: measured here: nuclei count (cytotoxicity indicator), at 2.08 µM; inhibition: at 2 µM, stronger effect = higher value, 0% TNFa-plus-vehicle, 100% no-TNFa wells
# [2] = inhibitors of mutant huntingtin aggregation, primary screen, imaging, exon1htt(103Q)mCFP cells, high-content imaging (AID 483;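 active means visual image review flags a hit and inhibition of aggregation exceeds 20%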;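 further: compound exposure lasted 3 days before fixation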;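 on nuclei count: percent of the per-plate median nuclei count of sample wells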); conditions: exon1htt(103Q)mCFP cell line, aggregate imaging, at 2 µM; inhibition of aggregation: stronger effect = higher value; nuclei count: measured here: cell count, toxicity
# [3] = inhibitors of E-selectin induction by TNFa, primary screen, imaging, HUVEC, immunofluorescence, MLSMR starter and 10KST1 sets (AID 487); conditions: HUVEC TNFalpha-induced E-selectin immunofluorescence imaging, at 2 µM; inhibition: stronger effect = higher value; nuclei count: measured here: cell number, toxicity;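 on inhibition: signal is fraction of cell area covered by stained E-selectin grains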;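 on nuclei count: 100% = median nuclei count of all wells on the same plate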
# [4] = target: Voltage-gated potassium channel subunit beta-2 (Rattus norvegicus) (UniProt P62483); test: KvBeta enzyme negative modulators, primary screen, biochemical, NADPH fluorescence (AID 622;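 active means fluorescence slope higher than the sample average by over 3 SD, cut at about -0.22 in these data, passing the limit was not always enough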;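 further: slope of raw intensity against log time taken from 70 to 1610 s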); conditions: recombinant KvBeta, 4-cyanobenzaldehyde reduction, at 10 µM, stronger effect = higher value
# Voltage-gated potassium channel subunit beta-2 (Rattus norvegicus), sequence (P62483 whole entry, looked up): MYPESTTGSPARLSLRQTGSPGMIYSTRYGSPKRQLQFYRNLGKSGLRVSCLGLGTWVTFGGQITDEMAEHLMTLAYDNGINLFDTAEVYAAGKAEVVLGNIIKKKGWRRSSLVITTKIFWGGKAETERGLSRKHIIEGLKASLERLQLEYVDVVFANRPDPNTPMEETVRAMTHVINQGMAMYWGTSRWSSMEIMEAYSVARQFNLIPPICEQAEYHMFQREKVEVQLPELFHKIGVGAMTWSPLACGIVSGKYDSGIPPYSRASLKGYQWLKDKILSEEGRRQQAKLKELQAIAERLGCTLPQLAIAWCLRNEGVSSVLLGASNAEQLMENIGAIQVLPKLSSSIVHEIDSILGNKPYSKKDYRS
# [5] = target: Voltage-gated potassium channel subunit beta-2 (Rattus norvegicus) (UniProt P62483); test: KvBeta positive modulators, primary screen, biochemical, NADPH fluorescence (AID 623;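 active means NADPH fluorescence slope more negative than the mean of all samples by about 3 SD, 99.7% confidence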;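 further: fluorescence intensity change per second fitted from 20 to 320 s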); conditions: Recombinant KvBeta, NADPH fluorescence decrease slope, 10 min; at 10 µM; stronger effect = lower value
# [6] = target: Alpha-2C adrenergic receptor (Homo sapiens) (UniProt P18825); test: modulators of alpha2C/GIRK thallium flux, primary screen, cell-based, HEK293 alpha2C/GIRK1/2 (AID 624;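 active means fluorescence slope after compound addition differing from the mean of all screened samples at 99.7% confidence, in either direction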;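 further: slope of fluorescence ratio to pre-addition baseline per second over 15 to 24 s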); conditions: thallium flux BTC fluorescence, at 10 µM, actives lie on both sides
# Alpha-2C adrenergic receptor (Homo sapiens), sequence (P18825 whole entry, looked up): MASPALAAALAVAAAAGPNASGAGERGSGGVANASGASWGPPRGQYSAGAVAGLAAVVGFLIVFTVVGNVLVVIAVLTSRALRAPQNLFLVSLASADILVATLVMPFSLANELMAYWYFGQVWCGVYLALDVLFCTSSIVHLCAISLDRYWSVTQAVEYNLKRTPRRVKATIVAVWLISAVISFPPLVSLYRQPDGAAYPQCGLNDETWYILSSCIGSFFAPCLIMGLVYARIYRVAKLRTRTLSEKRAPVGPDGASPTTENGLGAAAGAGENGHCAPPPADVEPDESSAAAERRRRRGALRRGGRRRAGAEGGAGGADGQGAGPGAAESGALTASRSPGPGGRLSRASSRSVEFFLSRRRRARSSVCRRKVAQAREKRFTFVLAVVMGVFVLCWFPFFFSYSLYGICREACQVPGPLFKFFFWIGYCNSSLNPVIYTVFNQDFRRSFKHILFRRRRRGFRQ
# [7] = inhibitors of Sendai virus-induced IRF3 signaling, primary screen, TLR/RLR signaling modifier project, cell-based, Sendai virus stimulus, luciferase, 10K MLSCN set (AID 602276;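 active means inhibition at or above 50% at 10 µM; inactive means inhibition below 50%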;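 further: firefly luciferase from ISG56 promoter only with Renilla not read in this screen; 0% = Sendai virus plus DMSO and 100% = medium plus DMSO without virus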); conditions: HEK293 RL24 IRF3 luciferase reporter, at 10 µM, stronger effect = higher value
# [8] = inhibitors of poly I:C-induced TLR3 signaling, primary screen, cell-based, poly I:C stimulus, luciferase, 10K MLSCN set (AID 602277;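 active means inhibition of the reporter signal at or above 50%; inactive means inhibition below 50%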); conditions: HEK293-TLR3 RL24 IRF3 luciferase reporter, at 10 µM, stronger effect = higher value
Structure (SMILES),cell count [1],inhibition [1],inhibition of aggregation [2],nuclei count [2],inhibition [3],nuclei count [3],fluorescence slope [4],NADPH fluorescence slope [5],slope [6],inhibition [7],inhibition [8]
CC(=O)Nc1cccc(NC(=O)c2oc3ccccc3c2C)c1,343,-0.2% (inactive),0.5% (inactive),98.8%,-9.3% (inactive),112%,-0.521 (inactive),1.6e-05 (inactive),0.00572 (inactive),-37.4% (inactive),-104% (inactive)
COc1cc2c(C#N)c(N3CCOCC3)nc(N)c2c(N)n1,694,-7.8% (inactive),-18.2% (inactive),117%,-22.5% (inactive),114%,-0.0448 (inactive),-2.1e-06 (inactive),0.00579 (inactive),15.2% (inactive),46.9% (inactive)
O=C(Nc1ccc(OC(=O)c2ccco2)cc1)c1ccco1,239,-2.2% (inactive),-7.4% (inactive),92%,10.8% (inactive),101%,-0.442 (inactive),-1e-05 (inactive),0.00563 (inactive),4.1% (inactive),-1.78% (inactive)
CCOCC(=O)Nc1c(C(=O)Nc2ccc(OC)cc2OC)oc2ccccc12,543,-4.1% (inactive),19.2% (inactive),93.9%,52.4% (inactive),57.7%,-0.19 (inactive),-9.5e-06 (inactive),0.00574 (inactive),-20.7% (inactive),-15.2% (inactive)
CC(=O)NC(Cc1cc(C)ccc1C)C(=O)N1CCN(C(=O)Nc2ccc(C(C)=O)cc2)CC1 (centres undefined),324,-2.1% (inactive),-26% (inactive),106%,-23.1% (inactive),99.8%,-0.378 (inactive),-4.4e-05 (inactive),0.00656 (inactive),2.34% (inactive),-13% (inactive)
Cc1nc2ccc(S(=O)(=O)NC(C(=O)NCc3cccs3)C(C)C)cc2s1 (centres undefined),332,-8.3% (inactive),24.4% (inactive),88.7%,-28.8% (inactive),106%,-0.612 (inactive),-5.2e-05 (inactive),0.00687 (inactive),-5.51% (inactive),14.4% (inactive)
COc1ccc(OC)c(S(=O)(=O)N2c3ccccc3CC2C)c1 (centres undefined),609,-6.3% (inactive),4.4% (inactive),84.6%,-32% (inactive),123%,-0.566 (inactive),2.6e-06 (inactive),0.00606 (inactive),5.85% (inactive),21.2% (inactive)
Cc1cc(C)n(C2=NS(=O)(=O)c3ccccc32)n1,343,-2.4% (inactive),7.1% (inactive),92%,70.9% (active),78.2%,-0.576 (inactive),-1.6e-05 (inactive),0.00396 (inactive),-8.5% (inactive),-27.5% (inactive)
CCCc1c(O)nc(SCC(=O)NCCc2ccc(OC)c(OC)c2)[nH]c1=O,581,-10.8% (inactive),5.3% (inactive),73.8%,38.4% (inactive),82.7%,-0.486 (inactive),-3.3e-05 (inactive),0.00432 (inactive),13.2% (inactive),13.9% (inactive)
O=C(CCn1c(=S)[nH]c2cc3c(cc2c1=O)OCO3)N1CCN(C2CCCCC2)CC1,473,4.3% (inactive),4.1% (inactive),129%,28.2% (inactive),85.3%,-0.476 (inactive),-9.8e-07 (inactive),0.00668 (inactive),3.29% (inactive),33.1% (inactive)
Cc1ccc(-n2c3c(cc(C(=O)NC4CCSC4=O)c2=O)C(=O)CC(C)(C)C3)cc1 (centres undefined),294,7.2% (inactive),7% (inactive),100%,-48.3% (inactive),97.9%,-0.458 (inactive),-8.6e-06 (inactive),0.00353 (inactive),-0.246% (inactive),38.6% (inactive)
CC(=O)OC(C(=O)NC1CCCCC1)c1ccncc1 (centres undefined),614,-8.1% (inactive),-3.6% (inactive),105%,-147% (inactive),107%,-0.498 (inactive),-3e-05 (inactive),0.00464 (inactive),8.21% (inactive),13.3% (inactive)
Nc1cc(N)cc(-c2nc3ccccc3o2)c1,595,-1.3% (inactive),-3.7% (inactive),109%,-53.9% (inactive),116%,-0.56 (inactive),-4.4e-05 (inactive),0.00618 (inactive),-12.2% (inactive),-26% (inactive)
O=C(Cc1cccs1)Nc1nnc(CCc2ccccc2)s1,382,1.5% (inactive),15.6% (inactive),110%,-152% (inactive),117%,-0.437 (inactive),-5.5e-05 (inactive),0.00318 (inactive),9.85% (inactive),31.2% (inactive)
